PubChem BioAssay AID1508600 (Functional Genomics Laboratory (NCATS/FGL), 2020)
The whole screen tested about 53,000 sequences, of which about 3,700 (7%) were called active.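 How the source made its calls: active means gene knockdowns whose robust z-score for IL-1 alpha signal is at least 2 or at most -2, so actives lie on both sides; inactive means the rest.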 This excerpt belongs to a sample that is enriched for actives.

Assay: Components of the Cytosolic LPS Sensing Pathway: Gene Identification via Genome-wide siRNA Screen;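 further: robust z of the log signal after scaling to non-targeting control siRNA wells of the plate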
Conditions: RAW264.7 macrophages, IL-1a HTRF, actives lie on both sides, screened at 100 nM (by protocol), cells primed 5 h with Pam3CSK4 first
Method in brief: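 RAW264.7 mouse macrophages reverse-transfected with single siRNAs (100 nM final) for 48h, primed with Pam3CSK4 for 5 hours, then transfected with LipidA for 24 hour. Supernatant IL-1a read by HTRF; values normalized to negative-control median, log-transformed robust z-scores.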
With GGGAAGAAGAUGGAAUUUATT against Smoc1 the z-score was 1.22 (inactive).
In the case of GGGACAUGUUUUGAUAAAGTT against Yy1, the z-score is reported as -0.591 (inactive).
For GCAGUUCUGGUUCUGUCUGTT against Nudcd3, the z-score was -0.203 (inactive).
With GGUGUAACUCCUUCAUUGATT against Ripor2 the z-score was -3.12 (active).
In the case of GGACUGUGCAACUUUGUGGTT against Timp3, the z-score is reported as -0.634 (inactive).
With CCAUAGUGUAUCUGACUGGTT against Iqsec1 the z-score was -0.135 (inactive).
For GGCAUGUAGGGUUUUGUUUTT against 9830163H01Rik, the z-score was -0.605 (inactive).
In the case of GCUCCAACAAGGCAUAAAATT against Dis3, the z-score is reported as -1.71 (inactive).
For GGGUGACCUUUACGUCUUCTT against Reep1, the z-score was 0.0877 (inactive).
In the case of CCCAGAAUUGAACUAAAAATT against Mrpl32, the z-score is reported as -0.488 (inactive).
For GGCUUGGUGUUUUGAUUAGTT against Rogdi, the z-score was 1.6 (inactive).
In the case of GCAAUAGUGAGCACGCCAGTT against Col18a1, the z-score is reported as 0.307 (inactive).
In the case of GCAGGAUCCUGAAACCAUGTT against Lrrc14, the z-score is reported as -2.09 (active).
In the case of GCCGUACCGGAUUUUUUUCTT against Smyd3, the z-score is reported as 4 (active).
For GGAAGAGCUGGACUUCUUCTT against Hoxb2, the z-score was 1.71 (inactive).
In the case of GGACAACUUCAACAGCACUTT against Rab13, the z-score is reported as -1.31 (inactive).
For GCGUCUCAUAGAGUUGGUGTT against Mblac2, the z-score was 0.0617 (inactive).
With AGAAUCUUUAAAGGAAGUCTT against Olfr325 the z-score was 0.229 (inactive).
With GGAUAUGGGAAUGAAAGCATT against Nyap2 the z-score was -2.21 (active).
For GCGGAUUUACACCUUAUCUTT against Bpi, the z-score was -1.15 (inactive).
For GGCUCACAAGGAAGAGAUCTT against Cstad, the z-score was -0.29 (inactive).
In the case of GGUUCAAAAGUCGAGCGAATT against Nudt9, the z-score is reported as -0.137 (inactive).
With GGUUAAACUUGGUGAAUUATT against Kcnj16 the z-score was 0.901 (inactive).
In the case of GCAGAAAUACUGGCGAAUATT against Gm9725, the z-score is reported as 0.607 (inactive).
With GGAACUAGUUUUUAUACUCTT against Igfbp1 the z-score was 2.23 (active).
In the case of GGGAUAGCUGUCACCUUCUTT against Rad9a, the z-score is reported as -0.742 (inactive).
With GGAAGUAAUCAAUUUGGUGTT against Epm2aip1 the z-score was 1.36 (inactive).
With GGACUGAAGAAGUGUGUGGTT against Scgb3a2 the z-score was 1.66 (inactive).
With GGACAUCAAUUCAACAGUUTT against Lifr the z-score was -0.361 (inactive).
For GGGAGAGAUGUCAUUGCACTT against Eif4a3, the z-score was -1.9 (inactive).
For GGCCUAUUGUAAAAACCCATT against Taf1b, the z-score was -2.56 (active).
In the case of ACUGUCAUGCACCCUAAAGTT against Olfr132, the z-score is reported as 0.369 (inactive).
With CCCACUUGCUGAAAAUUGUTT against Ankib1 the z-score was -0.338 (inactive).
With CAAAGCCACCUCGCCCUAUTT against Nkx2-6 the z-score was -0.0586 (inactive).
With CCUAACAUAGUAUAGCCUUTT against Zfp868 the z-score was -0.0695 (inactive).
For GCAGGUUCAGGCAGUAAUUTT against Kpna4, the z-score was 3.78 (active).
With AUAUCAGACUGACAUAGCATT against Obox5 the z-score was 2.47 (active).
In the case of GCAUGCCUAAAUUUGGGACTT against Fyb, the z-score is reported as 0.805 (inactive).
With GGUGAUUUGCUCAAUCCAATT against Phox2a the z-score was 0.611 (inactive).
In the case of CCUAUGGUGCUCUUAUAAATT against Dpp6, the z-score is reported as -0.178 (inactive).
With GGGAAAAUAUCAGCUCAAUTT against D930048N14Rik the z-score was -2.63 (active).
With GGGCAAACCCAAGACCUUATT against Sgms2 the z-score was -0.0749 (inactive).
With GGUGGCAGACAUUUCAACATT against Ifi27 the z-score was 1.54 (inactive).
With GCACUUAGUCCUACAUGACTT against Fut1 the z-score was -1.21 (inactive).
For GGAAGGAUUCUGGAAACAGTT against 2210409E12Rik, the z-score was -2.1 (active).
For GCAACUUUAAUGACAGCGUTT against Moxd1, the z-score was -0.211 (inactive).
With GGCUUGGAAUGACACUACUTT against Maged1 the z-score was -1.12 (inactive).
With GGAUGUUACGAAGAAGAUUTT against Ash1l the z-score was -0.664 (inactive).
With GAUGUUUCAGAACAUUCUUTT against Cadps the z-score was 0.436 (inactive).
In the case of CGAUGCUGAUGUAUCAAAGTT against Phkb, the z-score is reported as 1.48 (inactive).
With GGAGAUGAUUUCCUACUUCTT against Rasgrp2 the z-score was 3.47 (active).
With GGAUGGGUCAAUGUUCUACTT against V1rb6 the z-score was 0.232 (inactive).
For GGAACUAUUUUUUACCCAATT against Dclre1a, the z-score was -0.497 (inactive).
For GCGGCAAUUCAAAUGAGUCTT against Rnf14, the z-score was 1.2 (inactive).
In the case of GGCCGUCACUACUCUGAAATT against Mgst2, the z-score is reported as -2.29 (active).
For GCCAGGGACUUGCUAUUGATT against Txlna, the z-score was -0.24 (inactive).
With GGCAUUUUUCGGAUUGACATT against Mmp27 the z-score was -0.807 (inactive).
In the case of GGAUGACGAAGCCUAUGAUTT against Nacc2, the z-score is reported as -1.16 (inactive).
For GCCACGCAAUAAAGCAUCUTT against Sars, the z-score was -0.284 (inactive).
In the case of GGAAGAAAAGGGAUAUCAGTT against Xirp1, the z-score is reported as 0.253 (inactive).
With GGCAAUGAGAAAGUUACUCTT against Olfr1102 the z-score was 1.65 (inactive).
In the case of GAAGCUGUCCAAGUACGAGTT against Atoh7, the z-score is reported as -0.299 (inactive).
In the case of CUCCUUGUCUACCUGAAUATT against Vmn1r213, the z-score is reported as -1.44 (inactive).
For CCAUUGUACAGAAAAACACTT against Abhd18, the z-score was 0.41 (inactive).
In the case of CCACACCUUCAAAGCGAGATT against L3mbtl4, the z-score is reported as -0.104 (inactive).
For GAGGUUUGGCAGAAGUGCATT against Npff, the z-score was -1.95 (inactive).
In the case of CGCAGGUAAUUUGUUUGUGTT against Mtnr1b, the z-score is reported as 1.16 (inactive).
In the case of GGCUCGUCAAAUCAAGUAUTT against H2bc6, the z-score is reported as -2.37 (active).
In the case of GGACUAUCUUUAUGAUGUGTT against Ush1c, the z-score is reported as -0.164 (inactive).
